High-throughput results: PubChem, Broad Institute
Most compounds without a hit are left out; they make up all but 6.7% or so of the library.
Pf Dd2 inh: inhibitors of Plasmodium falciparum Dd2 growth; AID 1159554; 2.3% of 94,000 active; P. falciparum Dd2 growth, SYBR Green, 72 h; hits give low values; activity change, % at 10 µM; in the data active means activity change below about -80%; inconclusive means no clear call, values can overlap the other calls
C diff HTS: C. difficile growth inhibition; Clostridium difficile clinical isolate growth, OD600, 24 h; hits give low values; growth activity, negative = inhibition, % at 16 µg/mL (by protocol); 0.25% of 86,000 active; AID 1259249;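 active means mean growth activity at or below -80% and every replicate also at or below -80%; inconclusive means mean at or below -80% but some replicate above -80%; inactive means mean growth activity above -80%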
T cruzi growth-1: T. cruzi proliferation inhibition; T. cruzi beta-gal in NIH3T3, GalScreen luminescence, 90 h; inhibition, % at 8.34 µM; 5.9% of 77,000 active;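 active means mean inhibition above about 93%, with at least 55% of replicates each passing it, limit read from the data, passing the limit was not always enough; inconclusive means only one of those two conditions holds; inactive means neither condition holds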
T cruzi growth-2: blocks T. cruzi growth in NIH3T3 host cells; inhibition, % at 8.35 µM; T. cruzi beta-gal in NIH3T3, GalScreen luminescence, 90 h; 72% of 5,600 active; shares compounds with T cruzi growth-1;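 active means mean replicate inhibition above about 95% and at least 55% of replicates individually reaching it, limit read from the data; inconclusive means only one of the two criteria is met; inactive means neither criterion is met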
T cruzi growth-3: Trypanosoma cruzi proliferation inhibition | shares compounds with T cruzi growth-1 | AID 651740 | 21% of 5,600 active | T. cruzi beta-gal in NIH3T3, GalScreen luminescence, 90 h | inhibition, % at 2.09 µM;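 active means mean inhibition above about 95%, with at least 55% of replicates also reaching it, limit read from the data; inconclusive means meets just one of the two conditions; inactive means meets neither condition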
3T3 cytotox: NIH/3T3 (mouse) viability loss; cytotoxicity (signal decrease), % at 8.35 µM; 14% of 5,600 active; AID 651742; NIH/3T3 viability, CellTiter-Glo ATP luminescence, 90 h; shares compounds with T cruzi growth-1;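 active means mean signal decrease across replicates above about 35% based on untreated-well scatter, with enough replicates individually passing, limit read from the data; inconclusive means no rule stated though some were filed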
3T3 cytotox 2: cytotoxicity in mouse NIH/3T3 fibroblasts; shares compounds with T cruzi growth-1; 56% of 5,600 active; NIH/3T3 viability, CellTiter-Glo ATP luminescence, 90 h; AID 651744; inhibition, % at 24.9 µM;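 active means mean loss of cell viability signal at or above a set limit, and enough replicates individually reaching it; inconclusive means meets only the mean limit or only the replicate share; inactive means meets neither condition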
Numbers stand for hits; - = inactive; ? = inconclusive; . = not tested or not shown; + = active, no number.

SMILES	Pf Dd2 inh	C diff HTS	T cruzi growth-1	T cruzi growth-2	T cruzi growth-3	3T3 cytotox	3T3 cytotox 2
COC(=O)[C@@H]1[C@@H](CO)[C@@H]2Cn3c(ccc(-c4ccncc4)c3=O)[C@H]1N2S(=O)(=O)c1ccccc1F	-	-	-	.	.	.	.
O=C(Cc1ccccc1)N1CCCCN2[C@H](CO)[C@@H](c3ccc(-c4ccccc4)cc3)[C@@H]2C1	-	-	-	.	.	.	.
O=C(Cc1cccnc1)N1CCCCN2[C@H](CO)[C@H](c3ccc(C#CC4(O)CCCC4)cc3)[C@@H]2C1	-	-	-	.	.	.	.
Cc1ccccc1-c1ccc([C@@H]2[C@H](CO)N3CCCCN(C(=O)Cc4ccccn4)C[C@@H]23)cc1	-	-	?	-	-	-	65
O=C(Cc1cccnc1)N1CCCCN2[C@H](CO)[C@@H](c3ccc(C#CC4CC4)cc3)[C@@H]2C1	-	-	-	.	.	.	.
O=C(Cc1ccccn1)N1CCCCN2[C@@H](CO)[C@H](c3ccc(-c4ccc(F)cc4)cc3)[C@@H]2C1	-	-	101	?	-	-	34
O=C(Cc1cccnc1)N1CCCCN2[C@H](CO)[C@@H](c3ccc(C#CC4CCCC4)cc3)[C@H]2C1	-	-	?	-	-	-	104
COC(=O)[C@H]1[C@H](CO)[C@H]2Cn3c(ccc(-c4ccccc4)c3=O)[C@@H]1N2CC1CCOCC1	-	-	-	.	.	.	.
O=C(Cc1cccnc1)N1CCCCN2[C@H](C1)[C@@H](c1ccc(C#CC3CC3)cc1)[C@@H]2CO	-	-	-	.	.	.	.
Cc1ccccc1-c1ccc([C@H]2[C@@H](CO)N3CCCCN(C(=O)Cc4ccccn4)C[C@H]23)cc1	-	-	-	.	.	.	.
O=C(O)[C@@H]1[C@@H](CO)[C@@H]2Cn3c(ccc(C4=CCCCC4)c3=O)[C@H]1N2CCc1ccccc1	.	.	164	-	-	-	46
O=C(Cc1ccccn1)N1CCCCN2[C@H](C1)[C@@H](c1ccc(-c3ccc(F)cc3)cc1)[C@@H]2CO	-	-	-	.	.	.	.
COc1ccc(C#Cc2ccc([C@@H]3[C@@H](CO)N4CCCCN(C(=O)Cc5ccccc5)C[C@@H]34)cc2)cc1	-	-	111	-	104	-	103
O=C(Cc1ccncc1)N1CCCCN2[C@H](C1)[C@H](c1ccc(C#Cc3ccccc3F)cc1)[C@@H]2CO	-	-	-	.	.	.	.
COC(=O)[C@@H]1[C@@H](CO)[C@@H]2Cn3c(ccc(C4=CCCCC4)c3=O)[C@H]1N2CCc1ccccc1	-	-	-	.	.	.	.
COC(=O)[C@@H]1[C@@H](CO)[C@@H]2Cn3c(ccc(C4=CCCC4)c3=O)[C@H]1N2Cc1ccccn1	.	-	-	.	.	.	.
COc1ccc(C#Cc2ccc([C@H]3[C@@H](CO)N4CCCCN(C(=O)Cc5ccccc5)C[C@H]34)cc2)cc1	-	-	-	.	.	.	.
COc1ccc(OC(=O)N(C)C[C@H]2OCc3ccccc3-c3c(n(C)c4ccccc34)C(=O)N([C@@H](C)CO)C[C@@H]2C)cc1	-	-	.	.	.	.	.
O=C(O)[C@@H]1[C@@H](CO)[C@@H]2Cn3c(ccc(-c4ccccc4)c3=O)[C@H]1N2CC1CCCCC1	-	-	97	-	-	-	-
O=C(O)[C@@H]1[C@@H](CO)[C@@H]2Cn3c(ccc(-c4cccnc4)c3=O)[C@H]1N2S(=O)(=O)c1ccccc1F	-	-	-	.	.	.	.
CCOC(=O)[C@@H]1[C@@H]2NC(=S)N[C@@]1(C)Oc1ccccc12	.	-	.	.	.	.	.
O=C(Cc1ccccc1)N1CCCCN2[C@H](CO)[C@@H](c3ccc(C#CC4(O)CCCC4)cc3)[C@H]2C1	-	-	-	.	.	.	.
COC(=O)[C@@H]1[C@@H](CO)[C@@H]2Cn3c(ccc(-c4ccccc4)c3=O)[C@H]1N2CC1CCCC1	-	-	.	.	.	.	.
CCN1[C@@H]2Cn3c(ccc(-c4ccc(OC)cc4)c3=O)[C@H]1[C@@H](C(=O)OC)[C@@H]2CO	.	-	-	.	.	.	.
C[C@H]1CN([C@@H](C)CO)C(=O)c2c(c3ccccc3n2C)-c2ccccc2CO[C@@H]1CN(C)C(=O)Oc1ccccc1	-	-	.	.	.	.	.
SMILES	Pf Dd2 inh	C diff HTS	T cruzi growth-1	T cruzi growth-2	T cruzi growth-3	3T3 cytotox	3T3 cytotox 2
CCN1[C@@H]2c3ccc(-c4ccc(OC)cc4)c(=O)n3C[C@H]1[C@H](CO)[C@H]2C(=O)OC	.	-	-	.	.	.	.
O=C(Cc1ccccn1)N1CCCCN2[C@H](CO)[C@@H](c3ccc(-c4ccccc4F)cc3)[C@@H]2C1	-	-	-	.	.	.	.
O=C(Cc1ccccc1)N1CC2(C1)[C@H](c1ccccc1)[C@H](CO)N2Cc1cccc(F)c1	-	-	.	.	.	.	.
COC(=O)[C@H]1[C@H](CO)[C@H]2Cn3c(ccc(-c4ccccc4F)c3=O)[C@@H]1N2CC1CCCC1	.	-	+	-	-	-	45
O=C(Cc1ccccn1)N1CCCCN2[C@H](C1)[C@H](c1ccc(-c3ccc(F)cc3)cc1)[C@@H]2CO	-	-	-	.	.	.	.
COC(=O)[C@H]1[C@H](CO)[C@H]2Cn3c(ccc(C4=CCCC4)c3=O)[C@@H]1N2CC1CCCCC1	-	-	-	.	.	.	.
O=C(Cc1ccncc1)N1CCCCN2[C@H](CO)[C@H](c3ccc(C#CC4(O)CCCC4)cc3)[C@@H]2C1	-	-	-	.	.	.	.
O=C(Cc1ccccn1)N1CC2(C1)[C@@H](c1ccccc1)[C@@H](CO)N2Cc1ccccn1	-	-	.	.	.	.	.
COC(=O)[C@@H]1[C@@H](CO)[C@@H]2Cn3c(ccc(-c4ccccc4)c3=O)[C@H]1N2CC1CCCCC1	-	-	-	.	.	.	.
O=C(Cc1cccnc1)N1CCCCN2[C@H](CO)[C@H](c3ccc(C#CC4CCCC4)cc3)[C@H]2C1	-	-	100	100	-	-	106
O=C(Cc1ccccn1)N1CCCCN2[C@H](CO)[C@H](c3ccc(-c4ccccc4F)cc3)[C@@H]2C1	-	-	97	109	-	-	-
O=C(Cc1ccccc1)N1CCCCN2[C@H](C1)[C@@H](c1ccc(C#Cc3ccccc3)cc1)[C@@H]2CO	-	-	115	98	-	?	103
O=C(Cc1cccnc1)N1CCCCN2[C@@H](CO)[C@H](c3ccc(C#CC4CC4)cc3)[C@@H]2C1	-	-	108	100	-	-	-
O=C(Cc1ccccn1)N1CCCCN2[C@@H](CO)[C@@H](c3ccc(-c4ccc(F)cc4)cc3)[C@@H]2C1	-	-	?	-	-	-	41
O=C(Cc1ccccc1)N1CCCCN2[C@H](C1)[C@H](c1ccc(C#Cc3ccccc3)cc1)[C@@H]2CO	-	-	131	104	-	-	104
COC(=O)[C@@H]1[C@@H](CO)[C@@H]2Cn3c(ccc(-c4cccc(F)c4)c3=O)[C@H]1N2C(=O)CC1CC1	.	-	-	.	.	.	.
CC=Cc1ccc2n(c1=O)C[C@@H]1[C@@H](CO)[C@H](C(=O)OC)[C@H]2N1C(=O)CC (mixture of isomers)	.	-	-	.	.	.	.
O=C(Cc1cccnc1)N1CCCCN2[C@@H](CO)[C@@H](c3ccc(C#CC4(O)CCCC4)cc3)[C@@H]2C1	-	-	-	.	.	.	.
